Bioassay records as filed in PubChem BioAssay.
Mtb betalactam – beta-lactam sensitization of Mtb H37Rv, H37Rv | M. tuberculosis H37Rv growth with meropenem, percent inhibition | AID 434955, 2010 | 330,000 tested, 0.27% active | inhibition, % at 25 µM; call rule not given here;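 note: growth measured after seven days incubation then overnight dye step; 0% = bacteria only wells and 100% = bacteria with antibiotic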
GDH-TPI counter-1 – GDH-TPI coupling enzyme inhibitors, primary screen, artefact control for M. tuberculosis FBA inhibitor project, biochemical, absorbance, full deck. GDH-TPI coupled enzyme counterscreen, NADH absorbance. inhibition, % at 4.8 µM. 360,000 tested, 1.2% active. AID 588335, 2011; in the data active = inhibition above about 30%;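 note: 0% = DMSO wells and 100% = wells lacking the enzyme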
Mtb hypoxia inh – PubChem AID 1159583; M. tuberculosis hypoxia-regulated fluorescent reporter, fluorescence; 300,000 tested, 0.1% active; fluorescence inhibition, % (no concentration beside the values); in the data active = fluorescence inhibition mostly above about 23%, no sharp cut-off; inactive = mostly below about 17%
VHR inh abs – VHR1 phosphatase inhibitors, primary screen, biochemical, absorbance, uHTS; Dual specificity protein phosphatase 3 (Homo sapiens), P51452; recombinant VHR phosphatase, pNPP absorbance; inhibition, % at 13.3 µM; 290,000 tested, 0.52% active; in the data active = inhibition above about 50%
Mtb FBA inh – Mtb FBA enzyme inhibitors, primary screen, biochemical, fluorescence, strain H37Rv | 360,000 tested, 2.3% active | purified M. tuberculosis FBA, fluorescence read-out | inhibition, % at 1 µM;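 note: 0% = vehicle and 100% = reference inhibitor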
Target sequence (P9WQA3 whole entry, looked up): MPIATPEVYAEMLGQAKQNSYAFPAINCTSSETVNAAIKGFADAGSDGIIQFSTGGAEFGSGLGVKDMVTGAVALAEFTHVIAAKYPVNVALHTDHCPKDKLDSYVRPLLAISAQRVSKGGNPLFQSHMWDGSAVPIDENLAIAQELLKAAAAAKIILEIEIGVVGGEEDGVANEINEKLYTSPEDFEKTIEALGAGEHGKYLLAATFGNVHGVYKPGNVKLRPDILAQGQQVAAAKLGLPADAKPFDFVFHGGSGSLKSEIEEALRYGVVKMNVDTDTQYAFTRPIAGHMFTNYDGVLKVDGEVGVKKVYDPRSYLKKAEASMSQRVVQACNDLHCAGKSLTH
Mtb FBA inh conf – M. tuberculosis aldolase blockers, biochemical, fluorescence, strain H37Rv, confirmation. purified M. tuberculosis FBA, fluorescence read-out. inhibition, % at 1 µM. shares compounds with Mtb FBA inh. 5,600 tested, 78% active;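 note: 0% = vehicle wells and 100% = reference inhibitor wells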
GDH-TPI counter-2 – GDH-TPI coupling enzyme inhibitors, artefact control for M. tuberculosis FBA inhibitor project, biochemical, fluorescence, high throughput; shares compounds with Mtb FBA inh; GDH-TPI coupled enzyme counterscreen; inhibition, % at 1 µM; 5,600 tested, 81% active; AID 652141, 2013; in the data active = inhibition above about 10%
* marks the source's active call; other numbers are inactive results; . = not tested or not shown; + = active, no number. Only some compounds are listed: those with a hit (about 3.6% of all), similar ones and a draw of the others. Cut-off read from the data, not from the text of the source, unless noted: active = inhibition above about 27%; inactive = the rest.

SMILES	Mtb betalactam	GDH-TPI counter-1	Mtb hypoxia inh	VHR inh abs	Mtb FBA inh	Mtb FBA inh conf	GDH-TPI counter-2
O=C(NCCN1C(=O)S/C(=C\c2ccc(Cl)cc2)C1=O)c1ccc(F)c(S(=O)(=O)N2CCOCC2)c1	2	4	-7	1	-1	.	.
O=C(NCc1ccco1)c1cc(-c2cccs2)nc2ccccc12	2	17	-1	7	79*	9	-5
CCOC(=O)c1[nH]c2ccc(OC)cc2c1NC(=S)N1CCN(c2ccccc2)CC1	1	6	.	21	24	.	.
N#CC(c1nc2ccccc2nc1N1CCCC1)S(=O)(=O)c1ccccc1 (stereo not given)	-22	15	0	-1	106*	+	182*
Cc1cc(=O)oc2ccc(OC(=O)CC(C)C)cc12	-2	-1	19	9	-4	.	.
COC(=O)c1cnc2ccccc2n1	-1	3	.	0	-1	.	.
O=C(O)CCC(=NNc1ccc(S(=O)(=O)N2CCOCC2)cc1[N+](=O)[O-])c1cccs1	.	.	21	.	.	.	.
CN1CCc2c(sc(/N=C/c3ccco3)c2C(N)=O)C1	-12	21	.	4	40*	42*	24*
CCOC(=O)c1sc2nc(C)cc(C)c2c1N	7	23	4	6	36*	65*	56*
Cc1ccc(C(=O)Nc2ccc3nccnc3c2)cc1	-14	12	.	48	37*	44*	36*
ClC1(Cl)CC1CSc1nc2ccccc2[nH]1 (stereo not given)	1	0	3	18	33*	88*	85*
Cc1cccc(C)c1NC(=O)CNC(=O)CCCN1C(=O)c2cccc3cccc(c23)C1=O	-9	19	10	.	21	.	.
c1ccc(-c2nc3c4ccccc4ccn3c2CN2CCOCC2)cc1	0	3	5	23	6	.	.
O=C(CN1C(=O)NC2(CCCC2)C1=O)Oc1ccc2ccc(=O)oc2c1	1	27	2	.	.	.	.
C=CCNC(=O)CSc1ncc2c(n1)-c1c(csc1SC)CC2	2	11	13	-7	99*	82*	59*
c1ccc(-c2ccc(-c3n(-c4ccccn4)c4ccccc4[n+]3-c3ccccn3)cc2)cc1	.	2	-5	26	46*	189*	172*
O=C(C(O)c1ccc(Br)cc1)N1CCC(Nc2ccc3[nH]ncc3c2)CC1 (stereo not given)	.	5	.	.	42*	+	+
Cc1cccc2nc3ccccc3cc12	-7	-7	19	.	33*	49*	33*
Cc1cccc(C(=O)ON=C2CCS(=O)(=O)c3sccc32)c1	.	.	1	.	.	.	.
Cc1cccc(-c2cnc3cccnn23)c1	.	1	.	.	45*	-8	-7
O=C(Nc1ccccc1F)c1coc(=O)c(Br)c1	-7	14	16	16	107*	.	+
CCOC(=O)C1C2COc3ccc(C)cc3C2N2C(=O)c3cc(OC)c(OC)cc3NC(=O)[C@@]12C (stereo not given in full)	.	.	6	.	.	.	.
Nc1ncc(C(=O)O)c(-c2ccccc2)n1	.	9	-6	.	1	.	.
COc1ccc(-c2cc(C(=O)NCCCN3CCOCC3)c3cc(C(C)C)ccc3n2)cc1	14	7	9	-14	70*	+	141*
Cc1cccn2c(=O)c(/C=C(\C#N)C(=O)NC3CCS(=O)(=O)C3)c(Oc3ccccc3Cl)nc12 (stereo not given)	4	7	-7	26	18	.	.
Nc1c(C(=O)NCCCc2ccccc2)c2nc3ccccc3nc2n1Cc1cccs1	-10	0	-6	27	5	.	.
Cc1nc(N2CCN(C(=O)c3ccco3)CC2)c(C#N)c2c1CCCC2	14	11	1	-10	38*	98*	83*
CCOC(=O)C1C2COc3ccc(Br)cc3C2N2C(=O)C(C)NC(=O)[C@@]12C (stereo not given in full)	.	.	10	.	.	.	.
COC(=O)C1=C(c2cc3ccccc3s2)CC2CCC1N2C(=O)NCc1ccc(C(F)(F)F)cc1 (stereo not given)	.	.	11	.	.	.	.
